Data on 100 molecules can be found in PubChem BioAssay AID759 (NMMLSC, 2007).

SMILES strings stand for the structures. Hit rate of the full screen: of about 190,000 compounds, about 270 (0.14%) were called active. About 2% were inconclusive and are not listed. Many of the other results were omitted from the sample, so actives are more common in it than they were. A number with no mark means an inactive call.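 The calls were made as follows: active = GTP binding activity at least 20% away from the 100% baseline, either lowered as inhibitor or raised as activator; inconclusive = flagged as likely green fluorescent, judged across all proteins in the well; inactive = the rest.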

Sequence of GTPase HRas (Homo sapiens) (P01112 whole entry, looked up): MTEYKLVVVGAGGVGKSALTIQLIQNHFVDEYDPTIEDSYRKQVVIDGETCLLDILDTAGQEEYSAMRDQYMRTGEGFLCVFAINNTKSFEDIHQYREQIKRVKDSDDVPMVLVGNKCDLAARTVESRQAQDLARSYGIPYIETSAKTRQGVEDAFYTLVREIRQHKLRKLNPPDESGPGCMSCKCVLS

The test addresses GTPase HRas (Homo sapiens) (UniProt P01112). As to the kind of experiment: modulators of GTP binding to HRas wildtype, primary screen, biochemical, bead-based flow cytometry, multiplex (AID 759).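 Also: 0% = unlabeled GTP competition control and 100% = no-compound control.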 To be noted: GST-Ras wt beads, Bodipy-FL-GTP binding, at 10 µM, actives lie on both sides. On the technique in general: Flow cytometry measures light scatter and fluorescence of single cells or particles in a stream.
`O=C(CN(C(=O)c1csnn1)c1cccc(F)c1)NCc1ccc(F)cc1`: the GTP binding activity is 99%.
In the case of `Cc1[nH]c2c(C(=O)N3CCCC(CCC(=O)NCc4ccccc4F)C3)cccc2c1C` (stereo not given) it was 106%; in that of `CC(=O)NC1C(OCc2ccccc2)OC(COC(C)=O)C(OC(C)=O)C1OC(C)=O` (stereo not given), 102%.
With `c1csc(-c2nnc(COc3ccc4c(c3)OCO4)o2)c1`, the GTP binding activity was 96%.
In the case of `O=C(COC(=O)c1cnc(Cl)c(Cl)c1)NCc1ccco1` it was 97%; in that of `COC(=O)C1=C(C)NC(=O)/C1=C/c1ccc(CNS(=O)(=O)c2ccc(C)cc2)o1`, 97%; in that of `COc1cc(/C=C2/C(=O)ON=C2C)ccc1OCc1cccc(F)c1`, 91%.
The value for `CCn1cc(-c2cc(C(=O)O)on2)c(C)n1` was 95%; that for `S=C(Cc1ccc(Cl)cc1)N1CCOCC1` was 94%; that for `COC(=O)c1nn(-c2cccc(Cl)c2)ccc1=O` was 97%.
Take `O=C(CN1CCN(S(=O)(=O)/C=C/c2ccccc2)CC1)Nc1ccc(N2CCOCC2)cc1`: the GTP binding activity is 99%.
With `COc1ccccc1NC(=O)COC(=O)Cc1ccc(S(=O)(=O)N2CCCCC2)s1`, the GTP binding activity was 98%.
In the case of `CCC(CC)NC(=O)CSc1nnc(-c2c[nH]c3ccccc23)o1` it was 92%; in that of `CN(C)c1ccc(NC(=O)CSc2n[nH]c(-c3ccco3)n2)cc1`, 94%.
In the case of `COc1ccc(C(=O)NC(Cc2ccc(OC(=O)c3ccc(OC)cc3)cc2)C(=O)O)cc1` (stereo not given) it was 90%.
Consider `Cc1cc(C)nc(NNC2=CC(=O)CC(C)(C)C2)n1`, for which the GTP binding activity is 99%.
As to `Cc1ccc(S(=O)(=O)N2CCN(C(=O)c3cccs3)CC2)cc1`, the GTP binding activity is 93%.
The value for `O=C(COc1ccccc1Cl)Nc1ccc(C(=O)c2ccc(C(=O)O)cc2)cc1` was 100%; that for `Cc1cc(/C=N/NC(N)=O)c(C)n1C1CCCCC1` was 100%; that for `CN1C(=O)/C(=N/OC(=O)c2ccccc2Br)c2ccccc21` was 91%.
In the case of `COc1ccccc1CC(NC(C)=O)C(=O)NC1CCN(C(=O)Nc2ccccc2Cl)CC1` (stereo not given) it was 101%.
`COc1ccc(Cc2nnc(NC(=O)c3cc(OC)c(OC)c(OC)c3)s2)cc1OC`: the GTP binding activity is 94%.
In the case of `Cc1cc(C)cc(NC(=O)N2CCCCCCC2)c1` it was 100%.
The value for `Cc1cccc(C)c1N1CCN(S(=O)(=O)N2CCCCC2)CC1` was 96%; that for `CCOCCCNCc1ccc(OCc2ccc(F)cc2)c(OC)c1` was 97%.
In the case of `O=C(O)/C=C/c1cn(-c2ccccc2)nc1-c1cccs1` it was 92%; in that of `CCOC(=O)C1(CCOC)CCN(Cc2ccc(C(=O)OC)cc2)CC1`, 98%.
For `Cc1cc(OC(=O)c2ccccc2Cl)ccc1N1C(=O)CCC1=O`, the GTP binding activity is 97%.
For `CCOC(=O)c1sc(NC(=O)c2cc(S(=O)(=O)N3CCOCC3)ccc2C)nc1C`, the GTP binding activity is 100%.
The value for `COCCCNC(=S)N1CCCC(c2nc3cc(C)c(C)cc3[nH]2)C1` (stereo not given) was 95%.
For `Oc1cccc2ccc(/C=C/c3ccc(Br)s3)nc12`, the GTP binding activity was 100%.
The value for `Cc1ccc(CSc2nc3[nH]ncc3c(=O)[nH]2)cc1` was 78% (active); that for `CCC(C)NC(=O)Cn1nc(C(F)(F)F)c2c1CCC2` (stereo not given) was 100%; that for `O=C(N/N=C/c1ccc([N+](=O)[O-])o1)c1cccc(S(=O)(=O)N2CCOCC2)c1` was 96%.
As to `C=C(C)C1CC=C(C)/C(=N/NC(=O)CCCNc2cccc(C)c2)C1` (stereo not given), the GTP binding activity was 96%.
In the case of `NC(=O)COc1ccc(C23CC4CC(CC(C4)C2)C3)cc1` it was 95%; in that of `O=C(C1CCN(S(=O)(=O)c2ccc(Br)s2)CC1)N1CCN(C2CCCCC2)CC1`, 95%.
The value for `Cc1cccc(C(=O)Nc2ccc3c(c2)C(=O)N(CC(C)C)C3=O)c1` was 96%; that for `O=C(NC(=S)Nc1ccc(S(=O)(=O)N2CCOCC2)cc1)c1ccccc1[N+](=O)[O-]` was 95%; that for `Cc1cc2nc(C(F)(F)F)cc(-c3cccs3)n2n1` was 90%.
In the case of `N#CC1=C(N)Oc2[nH]c(=S)[nH]c(=O)c2C12C(=O)Nc1ccccc12` (stereo not given), the GTP binding activity was 96%.
With `O=C(CNCc1ccc(Cl)cc1)Nc1cccc(C(=O)O)c1`, the GTP binding activity is 95%.
In the case of `O=C(O)c1ccc2c3c(cccc13)C(=O)N(OS(=O)(=O)c1ccccc1)C2=O` it was 84%; in that of `O=C(Nc1ccc(Br)cn1)c1ccc([N+](=O)[O-])o1`, 98%; in that of `COc1cc(N/C=C2\CC(=O)NC(C)=C2C#N)cc(OC)c1OC`, 102%.
`O=C(NCc1ccc(F)cc1)C(c1ccccc1)N(C(=O)c1csnn1)C1CC1` (stereo not given): the GTP binding activity was 95%.
Take `C=CCOCCN(C)C1=NS(=O)(=O)c2ccccc21`: the GTP binding activity is 100%.
As for `CN(C(=O)CSc1nncc2ccccc12)C1CCCCC1`, the GTP binding activity was 96%.
In the case of `Cc1cccc(NC(=S)Nc2ccc(Cl)c(Cl)c2)c1` it was 95%; in that of `CCn1c(SCc2cc(=O)n3ccsc3n2)nc2ccccc21`, 102%; in that of `COc1ccc(NC(=O)COC(=O)c2ccncc2)c(OC)c1`, 97%.
In the case of `O=C(O)CC1S/C(=N\N=C/c2ccccc2O)N(c2ccc(O)cc2)C1=O` (stereo not given) it was 97%.
In the case of `CC(=O)Nc1ccc(S(=O)(=O)Oc2ccc(/C=N/N=C3/NC(=O)C(CC(=O)O)S3)cc2)cc1` (stereo not given), the GTP binding activity is 92%.
Take `CSc1nsc(SC)c1NC(=O)OC1CCCCC1`: the GTP binding activity is 39% (active).
In the case of `COC(=O)Cc1c(O)ccn(Cc2cccc(C(F)(F)F)c2)c1=O` it was 96%; in that of `Nc1ccc(Cl)c(S(=O)(=O)Nc2ccccc2Cl)c1`, 98%; in that of `CSc1ccc(/C=N\NC(=O)CC(=O)NC(C)C)cc1`, 94%.
The value for `CC/C(Cc1ccccc1)=N/NC(=O)CCn1nnc2ccccc21` was 101%; that for `O=C(Nc1ccc(-c2ccc3nncn3n2)cc1)C1CCCCC1` was 99%; that for `COCCN(CCOC)S(=O)(=O)c1ccc(C(=O)Nc2nc3c(s2)CCc2ccccc2-3)cc1` was 104%.
The value for `CN1CCN(CCCCOc2ccccc2-c2ccccc2)CC1` was 99%; that for `COc1ccc(S(=O)(=O)Nc2cccnc2)c(Cl)c1Cl` was 93%; that for `COc1ccc(OCC(=O)NNC(=O)c2cccc(C)c2)cc1` was 97%.
With `CC(C)(O)C#Cc1ncc(C(F)(F)F)cc1Cl`, the GTP binding activity is 98%.
As for `CCOC(=O)c1ccc(Nc2cc(C)nc3nc(C)nn23)cc1`, the GTP binding activity was 98%.
The value for `O=C(OCC1O[C@@H](OC(=O)c2cc(O)c(O)c(O)c2)[C@@H](OC(=O)c2cc(O)c(O)c(O)c2)[C@@H](OC(=O)c2cc(O)c(O)c(O)c2)[C@@H]1OC(=O)c1cc(O)c(O)c(O)c1)c1cc(O)c(O)c(O)c1` (stereo not given in full) was 79% (active); that for `CC1Cc2ccccc2N1C1=CC(=O)CC(C)(C)C1` (stereo not given) was 99%; that for `C=CCNc1nc(Nc2ccc(Cl)cc2)nc(OC)n1` was 104%.
The value for `CCCSc1nc2[nH]ncc2c(=O)[nH]1` was 101%.
As for `CCc1ccc(NC(=O)C(=O)N/N=C(\C)CC(=O)NCCOC)cc1`, the GTP binding activity is 96%.
`C=C(C)CNC(=S)N/N=C/c1ccccc1OCC(=O)O`: the GTP binding activity is 95%.
For `COc1ccc(/C=C/CN2CCN(Cc3ccc(C)cc3)C(CCO)C2)cc1` (stereo not given), the GTP binding activity was 105%.
Turning to `O=C1CN(C(=O)CN2C(=O)NC3(CCCCC3)C2=O)c2ccccc2N1`, the GTP binding activity was 98%.
Regarding `CCOC(=O)c1ccc(N/C(=N/S(=O)(=O)c2ccccc2)c2ccccc2)cc1`, the GTP binding activity is 97%.
Consider `C/C=N/NC(=O)CCCC(=O)N/N=C/C`, for which the GTP binding activity is 103%.
For `CC(C)OCCCNC(=S)N1CCC(C(=O)c2ccc3c(c2)OCCO3)CC1`, the GTP binding activity is 95%.
As for `O=C(CCN1CCCCC1)N=Nc1c(O)[nH]c2ccccc12`, the GTP binding activity was 98%.
In the case of `COc1ccc(NC(=O)c2c(SC)nsc2SC)cc1` it was 101%; in that of `CC(=O)c1sc(NC(=O)C2=NN(c3ccccc3)C(=O)CC2)nc1C`, 98%; in that of `CN(CC(=O)NC1CCCC1)S(=O)(=O)c1cnc[nH]1`, 104%.
Consider `C=CCn1c(COc2ccc(F)cc2)nnc1SCC(=O)Nc1cccc(S(N)(=O)=O)c1`, for which the GTP binding activity is 96%.
As for `O=C(Nc1ccccc1F)c1ccccc1-c1ccccc1`, the GTP binding activity is 76% (active).
In the case of `Cc1cc(OC(=O)c2ccccc2)c([N+](=O)[O-])c(=O)[nH]1` it was 101%.
The value for `CCCCn1c(N)c(N(CC)C(=O)/C=C/c2ccco2)c(=O)[nH]c1=O` was 99%.
`CNC(=O)C(=O)N/N=C/c1ccccn1`: the GTP binding activity is 95%.
The value for `NS(=O)(=O)c1ccc(NC(=S)NNC(=O)c2cccs2)cc1` was 97%; that for `CCN(CC)c1ccc2c(Nc3ccccc3)c(C=O)c(=O)oc2c1` was 93%.
For the molecule `O=C(CCCc1ccccc1)NCc1ccccc1`, the GTP binding activity was 94%.
Turning to `O=C(/C=C\c1cn(-c2ccccc2)nc1-c1cccs1)N1CCOCC1`, the GTP binding activity is 103%.
Turning to `Cc1nn(CC#N)c(=O)n1N(C)c1ncc(C(F)(F)F)cc1Cl`, the GTP binding activity is 99%.
Consider `Cc1noc(C)c1COc1cccc(C(=O)Nc2cccnc2)c1`, for which the GTP binding activity was 97%.
In the case of `CCc1nnc(NC(=O)CSc2nc(SC)ns2)s1` it was 99%; in that of `O=C(CC12CC3CC(CC(C3)C1)C2)NCc1ccco1`, 96%.
The value for `CC(=O)N(CN1C(=O)C2C3C=CC(C3)C2C1=O)c1cccc(Cl)c1` (stereo not given) was 93%; that for `CN(/C(=N/S(=O)(=O)c1cccs1)c1ccccc1)c1ccc(O)cc1` was 88%; that for `COc1cccc(C(=O)Nc2cccnc2)c1OC` was 98%.
In the case of `Nn1c(SCC(=O)Nc2nccs2)nncc1=O`, the GTP binding activity is 96%.
In the case of `COc1c(F)c(F)c(C(=O)O)c(Nc2ccccc2C)c1F`, the GTP binding activity was 98%.
In the case of `O=S(=O)(NCc1ccccc1)c1ccc(S(=O)(=O)N2CCCC2)cc1` it was 101%.
Turning to `CC(CC(=O)O)CC(=O)NNC(=O)c1cccc(Br)c1` (stereo not given), the GTP binding activity is 95%.
